Assay results: PubChem BioAssay

target: Luciferin 4-monooxygenase (Photinus pyralis) (UniProt P08659); assay: inhibition of purified Photinus pyralis luciferase – biochemical, luminescence, purified enzyme, 2006 set, primary screen (AID 1141); details: purified firefly luciferase, SteadyGlo luminescence, 30 min; higher = more signal, called active from +8 up or from −8 down;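 note: cell-free assay with purified firefly luciferase at 100 ng per well in PBS; test concentration not given here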
Sequence (P08659 whole entry, looked up): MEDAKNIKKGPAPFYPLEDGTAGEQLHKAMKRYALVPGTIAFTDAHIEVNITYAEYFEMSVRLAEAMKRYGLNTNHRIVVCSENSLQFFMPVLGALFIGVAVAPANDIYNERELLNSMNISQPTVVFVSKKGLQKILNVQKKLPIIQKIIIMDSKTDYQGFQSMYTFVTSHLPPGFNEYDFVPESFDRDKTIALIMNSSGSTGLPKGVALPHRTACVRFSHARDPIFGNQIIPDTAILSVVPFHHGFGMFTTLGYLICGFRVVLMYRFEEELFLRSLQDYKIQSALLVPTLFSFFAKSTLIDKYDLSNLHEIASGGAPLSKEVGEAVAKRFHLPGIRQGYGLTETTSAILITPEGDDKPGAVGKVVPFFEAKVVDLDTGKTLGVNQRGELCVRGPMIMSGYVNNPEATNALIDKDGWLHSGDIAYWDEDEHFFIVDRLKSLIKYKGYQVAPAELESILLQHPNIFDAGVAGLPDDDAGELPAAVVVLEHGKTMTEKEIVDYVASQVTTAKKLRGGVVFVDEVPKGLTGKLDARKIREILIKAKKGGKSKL

z-score, inactive:
CO[C@H]1COC(=O)CC=C[C@H](C)[C@@H](OC)COC(=O)CC=C[C@@H]1C -1.38
COc1cc(Cc2cc3c(c(CCc4ccccc4)n2)[Si](C(C)C)(C(C)C)OC3)cc(OC)c1OC 0.874
NC(=O)NCC#Cc1ccc2c(c1)[C@]1(C(=O)N2)[C@H](C(N)=O)[C@H]2C(=O)O[C@H](c3ccccc3)[C@H](c3ccccc3)N2[C@@H]1c1ccccc1OCCO 0.171
COCCOC(=O)N1C(=O)[C@@]2(c3cc(C#CCNC(N)=O)ccc31)[C@H](C(=O)N1CCCCCCC1)[C@H]1C(=O)O[C@H](c3ccccc3)[C@H](c3ccccc3)N1[C@@H]2c1ccccc1OCCO -0.201
C=CCC(OC(C)=O)[C@@H]1[C@@H](N(Cc2ccc(-c3ccccc3)cc2)C(=O)c2ccc(-c3ccccc3)cc2)c2cc(OCCCO)ccc2N1C(=O)Cc1ccc(OC)cc1 (stereo partly drawn) -0.115
C[C@H]1C2[C@H](Cc3ccccc3)NC(=O)[C@]23C(=O)N[C@H](Cc2ccccc2)C(=O)N[C@@H](Cc2ccccc2)C(=O)NC/C=C\C/C=C/C3[C@@H]2O[C@]12C (stereo partly drawn) -1.06
CCOC(=O)C1=C[C@@H](c2ccccc2)N(S(=O)(=O)c2ccc(C)cc2)[C@H]1c1ccc(F)cc1 1.54
CC(C)[Si](OCCCNS(=O)(=O)c1ccc(Br)cc1)(C(C)C)C(C)C -1.22
